# PI5P4K alpha inh – inhibitors of human PI5P4K alpha. max response, %. P48426. 1.2% of 330,000 active. AID 652105. PI5P4Kalpha enzyme, ADP-Glo luminescence, 60 min; hits give low values; active = max response of -50% or lower; inconclusive = between -30% and -50%; inactive = -30% or higher; note: value at the top dose of about 77 µM; % is set by controls: 0 for no effect and ±100 for the full control effect
# Target sequence (P48426 whole entry, looked up): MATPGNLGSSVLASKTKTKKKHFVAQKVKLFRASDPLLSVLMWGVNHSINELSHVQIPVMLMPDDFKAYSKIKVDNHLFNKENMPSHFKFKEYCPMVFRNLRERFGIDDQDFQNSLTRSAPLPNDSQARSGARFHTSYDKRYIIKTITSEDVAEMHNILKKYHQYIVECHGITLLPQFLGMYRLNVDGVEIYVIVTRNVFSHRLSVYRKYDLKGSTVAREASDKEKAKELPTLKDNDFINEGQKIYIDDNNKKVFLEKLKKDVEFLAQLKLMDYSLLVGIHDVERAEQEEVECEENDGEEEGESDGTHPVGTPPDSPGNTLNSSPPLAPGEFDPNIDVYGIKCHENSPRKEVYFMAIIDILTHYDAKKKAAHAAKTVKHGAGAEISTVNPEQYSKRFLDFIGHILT
#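 Controls without substrate or without enzyme flank wells where PI5P4Kalpha converts substrate using 5 microM ATP (final). Incubation lasts 60 minutes at room temperature; ADP formed is read by ADP-Glo luminescence.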
# HP1b chromo inh – HP1-beta chromodomain-methylated histone interaction inhibition | P83916 | Potency, µM (titrated, usually from 114 µM), for the others: top-dose activity change, negative = inhibition, actives largely listed as inhibitors | AlphaScreen HP1-beta / biotin-H3K9me3 peptide binding | 0.56% of 390,000 active | AID 540317; note: potency is the fitted concentration of half-maximal effect; nearly all actives have a fitted effect of over 70% in size
#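 HP1-beta protein (50 nM final) preincubated 30 min at room temperature with biotinylated H3(1-18)K9me3 peptide (50 nM) in PBS pH 7.4, 0.01% Tween-20, then compound added for 30 min. AlphaScreen streptavidin donor/nickel chelate acceptor beads (10 ug/mL final), 30 min dark, luminescence read.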
# G9a block – inhibitors of human histone lysine methyltransferase G9a | Q96KQ7 | G9a H3K9 monomethylation, AlphaScreen, 2 h | Potency, µM (titrated, usually from 102 µM), without a hit: top-dose activity, negative = inhibition, usual class: inhibitors | 8.8% of 350,000 active | AID 504332; note: potency is the fitted concentration of half-maximal effect; % is set by controls: 0 for no effect and ±100 for the full control effect; nearly all actives have a fitted effect of over 75% in size
# Target sequence (Q96KQ7 913-1193 limits assumed): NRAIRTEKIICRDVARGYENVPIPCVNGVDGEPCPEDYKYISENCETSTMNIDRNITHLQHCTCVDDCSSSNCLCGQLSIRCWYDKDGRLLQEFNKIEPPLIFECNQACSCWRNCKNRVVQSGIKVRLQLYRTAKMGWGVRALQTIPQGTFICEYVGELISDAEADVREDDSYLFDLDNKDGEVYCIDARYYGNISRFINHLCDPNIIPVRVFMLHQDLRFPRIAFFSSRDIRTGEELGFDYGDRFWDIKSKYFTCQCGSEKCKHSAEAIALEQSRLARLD
#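 Chemiluminescent proximity detection of H3K9 monomethylation, read after 10 min bead incubation in the dark. Reaction: 20 nM G9a, 500 nM biotin-H3K9 peptide, 20 uM SAM cofactor, 2 h, room temperature, following 15 min enzyme-compound preincubation.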
# BAZ2B inh – inhibitors of human BAZ2B bromodomain. Q9UIF8. AlphaScreen BAZ2B-H3K14Ac peptide displacement. Potency, µM (highest dose often 114 µM), without a hit: at the highest dose activity change, negative = inhibition, actives largely listed as inhibitors. 4.4% of 360,000 active; note: potency is the fitted concentration of half-maximal effect; % is set by controls: 0 for no effect and ±100 for the full control effect; nearly all actives have a fitted effect of over 60% in size
#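 Inhibition is scored as reduced AlphaScreen emission. The BAZ2B/b-H3(5-23)K14Ac complex (50 nM each) in PBS pH 7.4, 0.01% Tween-20 meets compound (up to 110 uM) for 30 min at RT before bead addition.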
# JMJD2A Tudor inh – blocks the human JMJD2A Tudor domain. O75164. AlphaScreen JMJD2A-Tudor / H3K4me3 peptide binding. Potency, µM (highest dose often 114 µM), for inactives: at the highest dose activity change, negative = inhibition, hits mostly inhibitors. 4.4% of 390,000 active. AID 504339; note: potency is the fitted concentration of half-maximal effect; % is set by controls: 0 for no effect and ±100 for the full control effect; nearly all actives have a fitted effect of over 50% in size
# PLK1 PBD inh – blocks phosphopeptide binding to human PLK1 polo-box domain; P53350; Plk1 PBD binding of FITC phosphopeptide, fluorescence polarization; Potency, µM, without a hit: max response, negative = inhibition, actives largely listed as inhibitors; 2.8% of 360,000 active; AID 720504; note: potency is the fitted concentration of half-maximal effect; series mostly up to about 57 µM; % is set by controls: 0 for no effect and ±100 for the full control effect; nearly all actives have a fitted effect of over 65% in size
# Numbers without * were called inactive; ? = inconclusive; . = no result given; ! = not active in a repeat; [ ] = another dose, or the depositor's remark. Sampled rows, rich in hits. Any-hit rate of the full collection: about 12%. Unless noted, calls come from the whole dose curve; as a rule, active = well fitted curve in the direction sought with a large enough effect; inconclusive = small, poorly fitted or top-dose-only effect, or another doubt; inactive = no such curve, though single readings can be large; an effect the other way counts as inactive or inconclusive.
SMILES,PI5P4K alpha inh,HP1b chromo inh,G9a block,BAZ2B inh,JMJD2A Tudor inh,PLK1 PBD inh
CCOC(=O)C1=C(O)C(=O)N(c2ccc(S(N)(=O)=O)cc2)C1c1ccc([N+](=O)[O-])cc1 (stereo not drawn),-16.2,13.8%,?,-13.1%,-25.0%[11.4 µM],29.9µM*
C/C(CCC(C)C)=N\NC(=S)NCc1ccccc1,-2.0,-9.7%,44.7µM*,?,56.2µM*,-6.0%
CCN(CC)C(=O)CSc1nc2c(sc(=S)n2-c2ccccc2)c(=O)n1Cc1ccco1,.,-31.2%,39.8µM*,56.2µM*,-27.6%,23.8µM*
Cn1cc(Cl)c(C(=O)NC2CCCCCC2)n1,.,0.1%,19.4%[12.7 µM],-4.8%,-7.6%,-2.4%
CCn1c(=O)c(CCC(=O)NCC2CCCO2)c(C)c2c(C)nn(-c3ccc(C)cc3)c21 (stereo not drawn),2.6,18.5%,24.5%,1.0%,-4.1%,-15.2%
Cc1cc(C)n(-c2nnc(NCc3ccc(Cl)cc3)nn2)n1,-7.2,?,-35.3%,?,39.8µM*,-24.7%
Cc1cc(C=O)c(C)n1-c1ccc(Oc2ccc([N+](=O)[O-])cn2)cc1,5.7,21.7%,6.2%[59 µM],?,-10.0%,0.8%
CCN(CCCNC(=O)C1CCN(S(=O)(=O)N2CCOCC2)CC1)c1cccc(C)c1,0.0,7.5%,35.5µM*,-33.4%,?,-5.4%
Cc1ccc2c(C)cc(=S)[nH]c2c1,-13.3,33.4%,50.1µM*,-18.4%,0.0%,?
COc1ccc(CC(=O)Nc2sccc2C#N)cc1S(=O)(=O)N1CCOCC1,-12.7,25.3%,39.8µM*,-21.8%,-4.1%,-9.5%
COc1ccc(C(=O)NCc2nnc(SCC(=O)N3CCCCC3)o2)cc1OC,-7.7,32.2%,79.4µM*,-16.7%,3.1%,-0.6%
CCCCCCn1c(=O)n2n(c1=O)C[C@]1(OC(=O)NC3CC3)CN(S(=O)(=O)c3ccc(C)cc3)C[C@]1(O)C2,1.0,.,.,.,.,-2.9%
CNc1cncc(-c2cccc(C(=O)NC3CC3)c2)n1,-2.7,.,.,.,.,-18.5%
Cc1csc(NC(=O)NCC2CCCC(CNC(=O)Nc3nc(C)cs3)C2)n1 (stereo not drawn),-8.7,1.1%,14.1µM*,-29.8%,-28.7%,-7.2%
COc1ccc2[nH]c(-c3ccc(F)cc3F)cc(=O)c2c1,.,.,1.6%,.,.,.
COc1ccc(NC(=O)C2(C)CCN2Cc2ccc(C(C)C)cc2)cc1OC (stereo not drawn),1.8,.,.,.,.,0.1%
Cc1c(P(=O)(c2ccccc2)c2ccccc2)c2ccccc2n1C,.,.,.,.,22.4µM*,.
CC(=O)N1CCN(Cc2cc(=O)oc3ccccc23)CC1,3.0,.,.,.,.,-9.2%
CCOC(=O)c1c(NC(=O)c2cc(-c3ccc(Cl)s3)nc3ccccc23)sc(C(N)=O)c1C,-28.7,37.9%,-4.8%[59 µM],-1.2%,-7.6%,-10.3%
COC(=O)c1c(NC(=O)c2ccc(C)c(S(=O)(=O)Nc3ccccc3C)c2)sc2c1CCCC2,.,35.5%,-5.7%,1.7%,2.6%,-3.1%
Oc1c(Cl)cc(CN2CCOCC2)c2cccnc12,-6.0,-25.5%,-0.6%[2.33 µM],7.94µM*,11.2µM*,?
Oc1cc2c(cc1C(c1ccc(Br)cc1)N1CCCC1)OCO2 (stereo not drawn),-102.3*,15.8µM*,1.58µM*,39.8µM*,7.94µM*,1.5µM*
CCOC(=O)CN1C(=O)S/C(=C\c2ccc(-c3cccc(C(=O)O)c3C)o2)C1=O,-16.9,18.4%,.,.,-2.0%,-6.8%
O=C1N(Cc2cccc(Cl)c2)C[C@@H]2C[C@@H](c3ccccn3)N3CCC[C@@]123,0.1,18.0%,25.1µM*,79.4µM*,-24.6%,-15.7%
CCN1C(=NCC(C)C)N[C@@H](c2cccc(F)c2)C(C(=O)OC)=C1C,2.1,46.1%,39.8µM*!,?,?,-2.7%
SMILES,PI5P4K alpha inh,HP1b chromo inh,G9a block,BAZ2B inh,JMJD2A Tudor inh,PLK1 PBD inh
COC(=O)C1=C(O)/C(=C\c2ccc(OCC(=O)Nc3ccc(OC)cc3)cc2)N=C1C,1.9,22.9%,56.5%,-8.6%,-18.6%,-3.6%
CCOc1cc(N2C(=O)CC3CS(=O)(=O)CC32)c(OCC)cc1NC(=O)c1ccccc1 (stereo not drawn),?,?,-31.7%[2.33 µM],-2.4%,?,2.99µM*
COc1ccc(CN(C)Cc2cc(=O)oc3cc(C)c(C(C)C)cc23)cc1OC,-0.2,55.7%,89.1µM*,-13.5%,-10.7%,-1.6%
S=c1[nH]c(-c2ccccc2)cn1/N=C/c1ccncc1,-17.2,-23.9%[57 µM],1.58µM*,-21.6%,0.708µM*,?
COc1cc(/C(C)=C/c2ccccc2)c2c(c1)oc1ccccc12,.,.,.,68.6%[57.1 µM],.,.
NC(=O)c1ccccc1NC(=O)CN1CCN(Cc2ccc(Cl)cc2Cl)CC1,-2.8,0.2%,.,-11.1%,-18.1%,-15.5%
Cc1sc(-n2c(C)ccc2C)c(C#N)c1C,.,-33.0%,7.94µM*,-6.0%,-35.9%,18.9µM*
CCN(CC)S(=O)(=O)c1ccc(C)c(NC(=O)CNCc2ccccc2OC)c1,-2.1,-22.4%,25.1µM*,21.6%,11.2µM*,4.4%
Cc1ccc(-c2nc3c(C)cccn3c2Nc2ccccc2C)s1,.,?,14.1µM*,15.8µM*,44.7µM*,.
CC(C)(C)NC(=O)CSc1ncnc2c1nnn2Cc1ccccc1Cl,-0.4,-2.3%,-31.7%,-0.8%,50.1µM*,26.7µM*
CS(=O)(=O)N1CCC2(CCN(c3ccccc3)CC2)CC1,.,.,4.1%[12.7 µM],.,.,.
CSc1nnc(-c2ccco2)c(-c2ccco2)n1,?,?,?,20µM*,-6.9%[11.4 µM],26.7µM*
C#CCN(CC(=O)OCC)S(=O)(=O)CCNC1CC1,-0.8,.,.,.,.,-11.9%
Cc1ccc(S(=O)(=O)NN2C(=O)/C(=C/c3cccs3)SC2=S)cc1,-59.3*,-13.6%,20µM*,?,?,?
C[C@@H]1COC(=O)[C@@H](CC(=O)OC(C)(C)C)C/C=C\C[C@H](CC(=O)NCCO)C(=O)N1,8.4,40.6%,.,.,-30.3%,-1.2%
COc1ccc(CNC(=O)COC(=O)/C=C/c2ccco2)cc1,-1.7,2.2%,56.2µM*,?,-8.6%,?
Cc1ccc(C2C(C#N)=C3N=C(N)c4ccccc4N3C3=C2C(=O)CCC3)cc1 (stereo not drawn),0.1,5.9%,?,50.1µM*,?,-0.5%
N#Cc1c(-c2ccccc2)nc(SCc2cccc(Cl)c2)[nH]c1=O,-22.3,1.2%,2.1%,-15.2%,-21.4%,26.7µM*
CC1=C(C(=O)N(C)C)CC(CC(=O)NC2CCCCC2)C(=O)N1CCCN1CCCC1=O (stereo not drawn),7.4,.,.,.,.,-5.0%
N#Cc1ccccc1NC(=O)CSc1nnc(-c2ccccc2)n1-c1ccccc1,2.7,27.8%,?,2.6%,1.0%,-2.9%
COc1cc(OC)c(OC)cc1CN1CCC(O)CC1,0.8,?,?,?,17.8µM*,4.6%

# Bioassay records: PubChem BioAssay, National Center for Advancing Translational Sciences (NCATS)
